Hits are enriched below; roughly 3.7% of the tested compounds scored in any of these assays.
Nrf2 inh – Nrf2 qHTS screen for inhibitors | A549 ARE-Fluc reporter, luciferase luminescence, 18-24 h | Potency, µM (series often up to 46 µM), inactives show top-dose activity change, negative = inhibition, usual class: inhibitors | 360,000 tested, 2.1% active | AID 504444, 2011; also: potency is read from the fitted curve at half-maximal effect; % is scaled to controls: 0 for no effect and ±100 for the full control effect; nearly all actives have a fitted effect of over 60% in size
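Quantitative HTS in A549 cells stably bearing an antioxidant response element-firefly luciferase construct. Inhibition of Nrf2-driven transcription was scored by luminescence after 18-24 h of compound exposure at 37 °C.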
ClpP mod – qHTS Assay for Activators of ClpP | ATP-dependent Clp protease proteolytic subunit (Bacillus subtilis (strain 168)), P80244 | purified B. subtilis ClpP, FRET peptide cleavage, 20 min | Potency, µM (titrated, usually from 57.5 µM), for inactives: at the highest dose activity change, negative = active | 340,000 tested, 1.9% active | AID 651965, 2013; active = well fitted falling curve with a large enough effect; inconclusive = small, poorly fitted or top-dose-only effect; inactive = no such curve, though single readings can be large or run the other way; also: potency is read from the fitted curve at half-maximal effect; the source files actives as falling curves though it sought activators and does not explain the sign; nearly all actives have a fitted effect of over 65% in size
Target sequence (P80244 whole entry, looked up): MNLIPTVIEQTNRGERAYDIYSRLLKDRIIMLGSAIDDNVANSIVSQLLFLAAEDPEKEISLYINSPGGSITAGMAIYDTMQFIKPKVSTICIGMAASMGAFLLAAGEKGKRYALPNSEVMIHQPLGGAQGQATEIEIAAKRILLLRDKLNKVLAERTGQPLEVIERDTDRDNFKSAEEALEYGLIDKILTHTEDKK
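ClpP 10 microg/mL final, pH 8 Tris/KCl buffer with BSA, glycerol, Tween-20; compound pinned in; FRET-FV substrate; RT 20 min; Ex320/Em430; ΔFRET vs ADEP 5.8 microM, DMSO, no enzyme.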
A549 viability – Nrf2 qHTS screen for inhibitors: counterscreen for cytotoxicity. A549 ARE-Fluc cells, CellTiter-Fluor viability, 18-24 h. Potency, µM (highest dose often 46 µM), for inactives: at the highest dose activity change, negative = cytotoxicity, hits mostly inhibitors. 390,000 tested, 0.16% active; also: potency is read from the fitted curve at half-maximal effect; % is scaled to controls: 0 for no effect and ±100 for the full control effect
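A549 ARE_Fluc cells in 5% FBS OPTI-MEM were exposed to compounds in concentration-response for 18-24 h at 37 deg C. Viability was read by CellTiter-Fluor fluorescence (Ex 405/Em 525) after 30 min, before the luciferase read.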
Nrf2 activator – qHTS of Nrf2 Activators. Potency, µM (highest dose often 46.1 µM), for the others: at the top dose activation, actives largely listed as activators. AREc32 ARE-luciferase reporter (MCF7-derived line), luminescence, 24 h. 410,000 tested, 0.31% active; also: potency is read from the fitted curve at half-maximal effect; % of control where 0% means no effect; nearly all actives have a fitted effect of over 65% in size
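Each well held 1000 AREc32 cells, which were incubated with compound for 24 hr at 37 deg C after overnight attachment, and ARE reporter activity was quantified by firefly luciferase luminescence.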
miR-21 act – qHTS Assay for Modulators of miRNAs and/orActivators of miR-21; HeLa miR-21 FLuc reporter, luciferase, 48 h; Potency, µM (highest dose often 38.3 µM), inactives show at the top dose activity change, positive = activation, hits mostly activators; 340,000 tested, under 10 active;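 also: % of control where 0% means no effect; miR-21 action dims this reporter so a rising signal means less miR-21 action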
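Compounds were titrated across several concentrations (up to approximately 40 uM) and incubated 48 hours with HeLa miR-21-FLuc reporter cells (miR-21 target sequence downstream of FLuc, endogenous miR-21). Readout was firefly luciferase luminescence after lytic detection reagent.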
p53 reactivator – qHTS assay for re-activators of p53 using a Luc reporter. Potency, µM (titrated, usually from 92.2 µM), without a hit: top-dose activity change, positive = activation, most hits filed as activators. H1299 p53-A138V BP100-luciferase reporter, luminescence, 24 h. 320,000 tested, 0.063% active. AID 504706, 2011; also: potency is read from the fitted curve at half-maximal effect; % of control where 0% means no effect; nearly all actives have a fitted effect of over 45% in size
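H1299 (p53-null), stable ts p53-A138V + BP100-Luc; 1000 cells/well, Opti-MEM/10% FBS; cpd 4 pt, 1:5; 24 h, 37 deg C, 5% CO2; detection reagent 10 min RT; luminescence.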
Active calls of the source: *; u = inconclusive; x = no result given; ! = a repeat was not active; [ ] = another dose, or the depositor's remark. Unless noted, calls follow the shape of the dose curve; as a rule, active = well fitted curve in the direction sought with a large enough effect; inconclusive = small, poorly fitted or top-dose-only effect, or another doubt; inactive = no such curve, though single readings can be large; an effect the other way counts as inactive or inconclusive.

SMILES	Nrf2 inh	ClpP mod	A549 viability	Nrf2 activator	miR-21 act	p53 reactivator
COc1cc(OC)cc(-c2c(-c3cccs3)c3cc(-c4ccc(OC)c(OC)c4)ccc3n2C)c1	-11%	4%	4%	1%	x	3%
O=C(NC(c1ccc(-c2ccccc2)cc1)c1cnccn1)C1CCN(Cc2cccc(C(F)(F)F)c2)CC1 (stereo not given)	x	0%	x	-3%	x	x
Cc1cc(C)c(NC(=O)Cn2c(=O)n(Cc3ccc(C(=O)NCc4ccc5c(c4)OCO5)cc3)c(=O)c3ccccc32)c(C)c1	15µM*	-1%	-16%	-1%	-8%	x
N#Cc1nc(-c2ccc(OCc3ccccc3)cc2)oc1N1CCC(C(N)=O)CC1	u	3.5µM*!	-17%	0%	-5%	-17%
NS(=O)(=O)c1ccc(NC(=O)COC(=O)C23CC4CC(CC(C4)C2)C3)cc1	10%	1%	0%	0%	-4%	-3%
CCn1nc(C(=O)NNC(=O)c2ccccc2)c2ccccc2c1=O	u	-8%	1%	16µM*	x	20%
CC(C)CCNC(=O)C1CCN(C(=O)c2cc3sccc3n2Cc2ccc(Cl)cc2)CC1	u	-1%	u	0%	u	x
CCCCN1CC(C(=O)NCc2ccc(C)cc2)CC1=O (stereo not given)	1%	20µM*	1%	0%	-2%	1%
O=C(COc1ccc(F)cc1)Nc1cc(S(=O)(=O)N2CCCCC2)ccc1N1CCCCC1	u	16µM*	-16%	3%	x	-1%
CC(=O)c1ccc(NC(=O)COc2ccccc2-c2nc(-c3ccc(C)cc3)no2)cc1	26µM*	-3%	-17%	6%	u	x
Cc1ccc2nc(-c3ccc(SCC(=O)Nc4ccc5c(c4)OCCO5)nc3)[nH]c2c1	u	304%	-1%	0%	-50%	u
Cc1ccc2occ(CC(=O)N(Cc3ccc(C(C)C)cc3)C3CCS(=O)(=O)C3)c2c1 (stereo not given)	u	1%	-18%	0%	11%	x
CNC(=S)N1CCN(S(=O)(=O)c2ccc3ccccc3c2)CC1	23µM*	-2%	2%	2%	-1%	-9%
CCCOC(=O)c1c(NC(=O)C2c3ccccc3Oc3ccccc32)sc2c1CCC(C)C2 (stereo not given)	9%	-15%	-3%	-1%	-4%	x
Cc1cc2c(s1)c1cnn(Cc3ccc(F)c(C)c3)c(=O)c1n2C	8%	x	0%	x	x	x
O=C(CSc1nnc2scc(-c3ccc(Cl)cc3)n12)Nc1ccccc1F	-11%	1%	-1%	8%	-9%	x
O=c1cc(CSc2ccccc2)[nH]c2ccc(F)cc12	x	-1%	-17%	1%	20%	x
COc1cccc(Oc2ccc(N)cn2)c1	4%	25µM*	-2%	0%	-4%	28%
CC(C)CNC(=O)c1cccc(NC(=O)c2ccc(Cl)c([N+](=O)[O-])c2)c1	26µM*	-2%	u	u	0%	2%
Cc1ccc(N(C)C(=O)c2cc(S(=O)(=O)N3CCOCC3)cn2C)cc1	u	-2%	-2%	-1%	19%	x
O=C(CSC1=NCCS1)c1ccc(Cl)cc1	13µM*	1%	-19%	2%	-6%	6%
COc1ccc(/C(N)=N/OC(=O)c2ccco2)cc1	u	x	1%	14%	0%	-8%
Cc1cc2nc(-c3cccnc3SCC(=O)NC(C)C)[nH]c2cc1C	4%	4%	-5%	7%	-51%	5%
CCN(CC(=O)NCc1ccc(F)cc1)C(=O)Cc1ccc(OC)cc1	-14%	16µM*	-7%	0%	1%	-5%

Screening data from PubChem BioAssay.
